The values below come from PubChem BioAssay (NCI).

Structures are written as SMILES. This is part of a sample that, as a whole, favours compounds with a hit. Of some 83,000 tested, about 20% had one in any assay.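 Note: values are percent growth. 100 is the growth of untreated cells, values between 100 and 0 indicate rising inhibition; between -100 and 0 indicates cell death.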 Values without a mark were called inactive. The source made the active and inactive calls. The calls were made as follows: active = growth percent below 10; inactive = the rest.

The test system of this assay is OVCAR-4 ovarian. Description: NCI-60 one-dose screen, 48 h (100 = growth as untreated, 0 = no growth, -100 = all killed). The following applies: 10 µM unless noted.
As to `O=C(Nc1nc2ccc(C(F)(F)F)cc2s1)c1cc(Cl)ccc1O`, the growth was 20.2%.
`NC(N)=NC(N)=Nc1cc2ccccc2c2ccccc12`: the growth was 45.8%.
For `CC(=O)Oc1c2c(nc3c1c1ccccc1n3Cc1ccccc1)-c1ccccc1C2`, the growth is 83.9%.
With `CN1C(=O)c2cc(Cl)nc3c(NC(=O)c4cccc(Cl)c4)c(Cl)c(NC(=O)c4cccc(Cl)c4)c1c23`, the growth is -22.7% (active).
As to `CCOCCc1c(O)nc(SC)[nH]c1=O`, the growth was 108%.
For `COc1ccc2[nH]c(=O)c(/C=C/C(=O)/C=C/c3ccc(O)c(OC)c3)cc2c1`, the growth is 64.3%.
Under `CCOC(=O)c1c(C)nc2c(c1N)/C(=C/c1cccs1)C(=O)N2Cc1ccccc1` stands 82.3%; under `O=C(CCc1nnc2sc(OCc3ccccc3)nn12)c1nc2ccc([N+](=O)[O-])cc2[nH]1`, 102%.
As to `COc1ccc2c(c1)Oc1nc(N)c(C#N)c(N)c1C2Sc1ccc(O)cc1` (stereo not given), the growth is 88.8%.
Under `O=C(Nc1nccs1)c1noc2ccccc12` stands 88.4%.
Consider `Cc1cccc(C)c1NCc1nnc(-c2ccco2)o1`, for which the growth was 101%.
Turning to `CCOC(=O)C1=C(C)n2nc(CC#N)c(C#N)c2NC1c1ccc(Cl)cc1` (stereo not given), the growth is 99.3%.
As for `CCOc1ccccc1C(=O)/C=C/c1cc2ccccc2[nH]c1=O`, the figure is 32.3%; as for `COc1cc(NC(=O)Nc2cnc(Nc3ccc(N4CCOCC4)cc3)nc2Oc2ccc(F)cc2)cc(OC)c1`, 60%; as for `Cc1cc(Cl)cc(CN(Cc2ccccc2)Cc2c(O)ccc3ccccc23)c1O`, 105%.
